Test results from PubChem BioAssay (NCI).
This is part of a sample that, as a whole, favours compounds with a hit. Of some 83,000 tested, about 20% had one in any assay.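 Cell lines were cultured in 96-well plates, exposed to a single compound concentration, and assessed for percent growth 48 hours later.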 Values without a mark were called inactive. Active and inactive are the calls of the source. Rule for the calls: active = growth percent below 10; inactive = the rest.

Assays:
Test in all cases: NCI-60 one-dose screen, 48 h (100 = growth as untreated, 0 = no growth, -100 = all killed)
Conditions in all cases: 10 µM unless noted
SK-MEL-2 melanoma = test system: SK-MEL-2 melanoma
EKVX NSCLC = test system: EKVX NSCLC
SN12C renal = test system: SN12C renal
UO-31 renal = test system: UO-31 renal
ACHN renal = test system: ACHN renal
CCRF-CEM leukemia = test system: CCRF-CEM leukemia
MOLT-4 leukemia = test system: MOLT-4 leukemia
SR leukemia = test system: SR leukemia
RPMI-8226 leukemia = test system: RPMI-8226 leukemia
OVCAR-8 ovarian = test system: OVCAR-8 ovarian
OVCAR-5 ovarian = test system: OVCAR-5 ovarian
OVCAR-4 ovarian = test system: OVCAR-4 ovarian
SK-OV-3 ovarian = test system: SK-OV-3 ovarian
IGROV1 ovarian = test system: IGROV1 ovarian
OVCAR-3 ovarian = test system: OVCAR-3 ovarian
HS 578T breast = test system: HS 578T breast
NCI/ADR-RES ovarian = test system: NCI/ADR-RES ovarian
CAKI-1 renal = test system: CAKI-1 renal
A498 renal = test system: A498 renal
TK-10 renal = test system: TK-10 renal

Compound	growth (SK-MEL-2 melanoma)	growth (EKVX NSCLC)	growth (SN12C renal)	growth (UO-31 renal)	growth (ACHN renal)	growth (CCRF-CEM leukemia)	growth (MOLT-4 leukemia)	growth (SR leukemia)	growth (RPMI-8226 leukemia)	growth (OVCAR-8 ovarian)	growth (OVCAR-5 ovarian)	growth (OVCAR-4 ovarian)	growth (SK-OV-3 ovarian)	growth (IGROV1 ovarian)	growth (OVCAR-3 ovarian)	growth (HS 578T breast)	growth (NCI/ADR-RES ovarian)	growth (CAKI-1 renal)	growth (A498 renal)	growth (TK-10 renal)
Cc1cc(N2CCCC2)nc(NC2CCCC(Nc3ccnc4cc(Cl)ccc34)C2)n1 (centres undefined)	-87.5% (active)	11.1%	-49.4% (active)	-93.3% (active)	-98% (active)	-22.2% (active)	-20.8% (active)	-56.6% (active)	-55.6% (active)	-69.8% (active)	-14.8% (active)	17.1%	-29% (active)	-27.5% (active)	-53.2% (active)	-41.6% (active)	-10.1% (active)			
Cc1cc(C)nc(SC2=C(Nc3ccc(O)cc3)C(=O)N(Cc3ccccc3)C2=O)n1	96.1% [40 µM]	77.4% [40 µM]	94.3% [40 µM]	70.8% [40 µM]	93.4% [40 µM]	39.1% [40 µM]		73.6% [40 µM]	38.8% [40 µM]	111% [40 µM]	120% [40 µM]	85.6% [40 µM]	94.3% [40 µM]	81.4% [40 µM]	80.9% [40 µM]	-13.2% [40 µM] (active)	69% [40 µM]	64.4% [40 µM]	112% [40 µM]	
COc1cc2c(cc1-c1c(C)noc1C)ncc1nc(C3CCCCC3)n([C@H](C)COC(F)F)c12	69%	44.3%	58.4%	13.6%	33.1%	44.9%		17.9%	18.9%	42%	75.1%	44.8%	12.5%	37.8%	37.3%	18.9%	38.2%	29.2%	-13.1% (active)	
Nc1nc2ccc3[nH]ncc3c2c2c1CCCC2	-7.53% (active)	-4.32% (active)	11.3%	5.99% (active)	3.71% (active)	0.983% (active)	-2.01% (active)	-16.6% (active)	6.83% (active)	7.6% (active)	8.24% (active)	16.2%	16.6%	8.21% (active)	5.2% (active)	-9.88% (active)	2.46% (active)	6.67% (active)		
CN1CCN(c2nc(NCCCCNc3ccnc4cc(Cl)ccc34)c3ccccc3n2)CC1	87.3%	80.7%	79.8%	46.1%	74.3%	35.3%	43.9%	-26.6% (active)	-8.38% (active)	38.3%	112%	68.5%	104%	78.2%		81.1%	95.3%		71.1%	
CCCn1c(=O)[nH]c(N)c([C@H]2c3ccccc3Oc3[nH]c(=O)n(CCC)c(=O)c32)c1=O	92%	93.2%		78.8%	73.6%	14.3%	39.5%	4.41% (active)	81.7%	78.9%	99.4%	64.6%	104%	89%	13.8%	92.8%	94.8%	86.1%	92.9%	79%
CCNC(=O)Oc1ccc(/C(=C(\C)c2ccc(Cl)cc2)c2ccc(OCCN3CCCCC3)cc2)cc1	62.9%	57.4%	64.8%	39.3%	79.9%	22.4%		-20.8% (active)	-4.11% (active)	70.4%	74.9%	43.7%	63.2%	56.8%	60.8%	55.9%	64.9%		83.6%	
Nc1ccn(-c2ccc(Br)cc2)c(=O)n1	87.9%	95.8%	115%		111%	-23.5% (active)	107%		95.9%	117%	84%	104%	162%		48%	122%	89.5%	87.2%	99.5%	113%
COc1cccc(C2=NN3C(C2)c2cc(Br)cc(OC)c2OC32CCN(Cc3ccccc3)CC2)c1 (centres undefined)	102%	94.8%	98.7%	85.3%	102%	109%	106%		107%	104%	105%	90.8%	106%	98.6%	105%	94.7%	105%	90.3%	104%	
